These results are taken from PubChem BioAssay (EPA / NIEHS).

Molecules are shown by their SMILES. Inconclusive results are not listed. Activity calls are given as the source filed them. Rule for the calls, unless noted: active = hit-call score of the fitted dose curve at least 0.9, where 1 is the maximum; inactive = score below 0.9.

Read-out in experiment [1]: Phosphatase and tensin (PTEN), PTEN (gene 5728)
Description: LTEA_HepaRG_PTEN: Life Technologies and Expression Analysis (LTEA) Assay for Phosphatase and tensin (PTEN) using HepaRG (AID 2283523). The note with it: mRNA level, 48 h; actives raise or lower the signal. The method in brief:
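HepaRG, 48 h exposure, 8-pt half-log series from 100 uM top, 0.5% DMSO vehicle, duplicates. Readout: Fluidigm qRT-PCR of PTEN transcript; housekeeping normalization (ACTB, GAPDH, POLR2A). Gain or loss fitted relative to DMSO baseline.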

Read-out in experiment [2]: solute carrier (SLC22A1), SLC22A1 (gene 6580)
Description: LTEA_HepaRG_SLC22A1: Life Technologies and Expression Analysis (LTEA) Assay for solute carrier (SLC22A1) using HepaRG (AID 2283524). The note with it: mRNA level, 48 h; actives raise or lower the signal. Summed up:
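qRT-PCR readout (TaqMan, Fluidigm arrays) of SLC22A1 transcript, normalized to three housekeeping genes; bidirectional curve fit relative to 0.5% DMSO vehicle. Differentiated human HepaRG cells, 48 h chemical exposure, top concentration 100 uM, half-log steps, eight points.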

Read-out in experiment [3]: Nuclear factor erythroid 2-related factor 2 (Homo sapiens) (UniProt Q16236)
Kind of experiment: LTEA_HepaRG_NFE2L2: Life Technologies and Expression Analysis (LTEA) Assay for Nuclear factor erythroid 2-related factor 2 (NFE2L2) Transcription Factor using HepaRG (AID 2283527).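 Note: TaqMan qRT-PCR transcript level normalised to ACTB GAPDH and POLR2A housekeeping genes.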 Particulars: mRNA level, 48 h; actives raise or lower the signal. Summed up: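 HepaRG, 48 h dosing, 8-pt half-log series from 100 uM in 0.5% DMSO, duplicates. Read-out: NFE2L2 mRNA by qRT-PCR (ACTB/GAPDH/POLR2A normalization). Bidirectional curve fit vs DMSO baseline.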

Read-out in experiment [4]: succinate dehydrogenase complex iron sulfur subunit B (SDHB), SDHB (gene 6390)
Description: LTEA_HepaRG_SDHB: Life Technologies and Expression Analysis (LTEA) Assay for succinate dehydrogenase complex iron sulfur subunit B (SDHB) using HepaRG (AID 2283528). The note with it: mRNA level, 48 h; actives raise or lower the signal. Summed up: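 Readout is SDHB transcript level by qRT-PCR, normalised to three housekeeping genes and fitted bidirectionally against 0.5% DMSO vehicle. Human HepaRG cells were treated for 48 h at up to 100 uM.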

Read-out in experiment [5]: Signal transducer and activator of transcription 3 (Homo sapiens) (UniProt P40763)
Description: LTEA_HepaRG_STAT3: Life Technologies and Expression Analysis (LTEA) Assay for Signal transducer and activator of transcription (STAT3) using HepaRG (AID 2283529). The note with it: mRNA level, 48 h; actives raise or lower the signal. The method in brief:
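HepaRG, 48 h exposure, 8-pt half-log series (top 100 uM), 0.5% DMSO vehicle, duplicates. Readout: STAT3 transcript by Fluidigm qRT-PCR, housekeeping-normalized; bidirectional fit vs DMSO baseline.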

Read-out in experiment [6]: solute carrier (SLCO1B1), SLCO1B1 (gene 10599)
Description: LTEA_HepaRG_SLCO1B1: Life Technologies and Expression Analysis (LTEA) Assay for solute carrier (SLCO1B1) using HepaRG (AID 2283530). Particulars: mRNA level, 48 h; actives raise or lower the signal. Summed up: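 Differentiated human HepaRG cells, plated 48 h, switched to serum-free induction medium and exposed in duplicate for 48 h to 8 half-log concentrations (top 100 uM) in 0.5% DMSO. SLCO1B1 mRNA by TaqMan qRT-PCR, normalized to ACTB/GAPDH/POLR2A.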

Read-out in experiment [7]: sulfotransferase 2A1 (SULT2A1), SULT2A1 (gene 6822)
Kind of experiment: LTEA_HepaRG_SULT2A1: Life Technologies and Expression Analysis (LTEA) Assay for sulfotransferase 2A1 (SULT2A1) using HepaRG (AID 2283531). The note with it: mRNA level, 48 h; actives raise or lower the signal. Summed up: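 Differentiated human HepaRG cells in serum-free induction medium were exposed for 48 h to eight half-log concentrations (top 100 uM, 0.5% DMSO). SULT2A1 mRNA was measured by qRT-PCR, normalized to ACTB, GAPDH and POLR2A, and fitted bidirectionally against DMSO.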

Read-out in experiment [8]: Transforming Growth Factor (TGFA), TGFA (gene 7039)
Description: LTEA_HepaRG_TGFA: Life Technologies and Expression Analysis (LTEA) Assay for Transforming Growth Factor (TGFA) using HepaRG (AID 2283532). The note with it: mRNA level, 48 h; actives raise or lower the signal. The method in brief: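 qRT-PCR read-out of TGFA transcript, normalized to three housekeeping genes, fitted bidirectionally against 0.5% DMSO baseline. Human HepaRG cultures received chemicals for 48 h at eight half-log concentrations, top 100 uM.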

Read-out in experiment [9]: Transforming Growth Factor (TGFB1), TGFB1 (gene 7040)
Kind of experiment: LTEA_HepaRG_TGFB1: Life Technologies and Expression Analysis (LTEA) Assay for Transforming Growth Factor (TGFB1) Transporter using HepaRG (AID 2283533). Particulars: mRNA level, 48 h; actives raise or lower the signal. The method in brief: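 Differentiated human HepaRG cells in serum-free induction medium were exposed in duplicate for 48 h to eight concentrations (top 100 uM, half-log steps, 0.5% DMSO). TGFB1 mRNA was quantified by qRT-PCR, normalized to ACTB, GAPDH, POLR2A, and fitted bidirectionally against DMSO.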

Read-out in another experiment: TIMP1, TIMP1 (gene 7076)
Description: LTEA_HepaRG_TIMP1: Life Technologies and Expression Analysis (LTEA) Assay for TIMP1 using HepaRG (AID 2283534). Particulars: mRNA level, 48 h; actives raise or lower the signal. Summed up: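 Differentiated human HepaRG cells in serum-free induction medium were exposed 48 h to chemicals (8 half-log concentrations, top 100 uM, 0.5% DMSO). TIMP1 mRNA was quantified by TaqMan qRT-PCR, normalized to ACTB/GAPDH/POLR2A; bidirectional fit versus DMSO.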

Read-out in experiment [10]: Tumor necrosis factor receptor 1 (TNFRSF1A), TNFRSF1A (gene 7132)
Kind of experiment: LTEA_HepaRG_TNFRSF1A: Life Technologies and Expression Analysis (LTEA) Assay for Tumor necrosis factor receptor 1 (TNFRSF1A) using HepaRG (AID 2283535). Particulars: mRNA level, 48 h; actives raise or lower the signal. Summed up:
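Differentiated human HepaRG cells were exposed in duplicate for 48 h in serum-free induction medium to eight concentrations (top 100 uM, half-log steps, 0.5% DMSO). TNFRSF1A mRNA was quantified by qRT-PCR, normalized to ACTB, GAPDH and POLR2A, then fitted bidirectionally against DMSO.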

Read-out in experiment [11]: Cellular tumor antigen p53 (Homo sapiens) (UniProt P04637)
Description: LTEA_HepaRG_TP53: Life Technologies and Expression Analysis (LTEA) Assay for Tumor Protein P53 (TP53) using HepaRG (AID 2283537). Particulars: mRNA level, 48 h; actives raise or lower the signal. The method in brief:
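Read-out is TP53 transcript level by microfluidic qRT-PCR, normalised to three housekeeping genes and fitted bidirectionally against DMSO. Human HepaRG cells received compounds for 48 h, highest concentration 100 uM.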

Read-out in experiment [12]: UDP glucuronosyltransferase (UGT1A1), UGT1A1 (gene 54658)
Description: LTEA_HepaRG_UGT1A1: Life Technologies and Expression Analysis (LTEA) Assay for UDP glucuronosyltransferase (UGT1A1) using HepaRG (AID 2283538). Particulars: mRNA level, 48 h; actives raise or lower the signal. The method in brief: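 Cells are plated, cultured 48 h, switched to serum-free induction medium, then dosed 48 h at eight concentrations (max 100 uM, 0.5% DMSO). RNA is isolated and UGT1A1 expression measured by qRT-PCR; changes versus DMSO are fitted in both directions.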

Read-out in experiment [13]: UDP glucuronosyltransferase (UGT1A6), UGT1A6 (gene 54578)
Kind of experiment: LTEA_HepaRG_UGT1A6: Life Technologies and Expression Analysis (LTEA) Assay for UDP glucuronosyltransferase (UGT1A6) using HepaRG (AID 2283539). The note with it: mRNA level, 48 h; actives raise or lower the signal. Summed up: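 Human HepaRG cells were dosed for 48 h in serum-free induction medium with 0.5% DMSO vehicle, eight-point half-log series from 100 uM, in duplicate. UGT1A6 mRNA was measured by qRT-PCR, normalized to ACTB, GAPDH, POLR2A, and fitted bidirectionally against DMSO.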

Read-out in experiment [14]: X-box binding protein 1 (XBP1), XBP1 (gene 7494)
Kind of experiment: LTEA_HepaRG_XBP1: Life Technologies and Expression Analysis (LTEA) Assay for X-box binding protein 1 (XBP1) using HepaRG (AID 2283540). Particulars: mRNA level, 48 h; actives raise or lower the signal. Summed up:
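Differentiated human HepaRG cells in serum-free induction medium were exposed in duplicate for 48 h to eight half-log concentrations up to 100 uM in 0.5% DMSO. XBP1 mRNA was quantified by qRT-PCR, normalised to ACTB, GAPDH and POLR2A, with bidirectional fitting against DMSO.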

The nature of experiment [15]: LTEA_HepaRG_LDH_cytotoxicity: Cytotoxicity Assessment in the Life Technologies and Expression Analysis (LTEA) Assay (AID 2283563; active = hit-call score of the fitted dose curve at least 0.9, where 1 is the maximum). The method in brief: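 Differentiated human HepaRG cells, plated 48 h beforehand, were switched to serum-free induction medium and exposed for 48 h to eight half-log concentrations (top 100 uM) in 0.5% DMSO. LDH was measured in spent medium; activity was fitted relative to DMSO vehicle.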

Read-out in experiment [16]: Thyroid Hormone Responsive (THRSP), THRSP (gene 7069)
Kind of experiment: LTEA_HepaRG_THRSP: Life Technologies and Expression Analysis (LTEA) Assay for Thyroid Hormone Responsive (THRSP) using HepaRG (AID 2283536). Particulars: mRNA level, 48 h; actives raise or lower the signal. The method in brief: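 qRT-PCR read-out (Fluidigm TaqMan), housekeeping-normalized (ACTB/GAPDH/POLR2A). HepaRG, 48 h chemical exposure, 8-pt half-log series from 100 uM in 0.5% DMSO, duplicates. Bidirectional curve fit vs 0.5% DMSO baseline.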

Read-out in experiment [17]: NAD(P)H dehydrogenase [quinone] 1 (NQO1), NQO1 (gene 1728)
Kind of experiment: LTEA_HepaRG_NQO1: Life Technologies and Expression Analysis (LTEA) Assay for NAD(P)H dehydrogenase [quinone] 1 (NQO1) using HepaRG (AID 2283526). Particulars: mRNA level, 48 h; actives raise or lower the signal. The method in brief: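 Transcript induction or suppression is quantified by qRT-PCR in human HepaRG liver cells dosed for 48 hours. Eight half-log concentrations topping at 100 uM are used, with 0.5% DMSO as vehicle and baseline.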

Experiment [18] can be described thus: ATG_XTT_Cytotoxicity: Cytotoxicity Assessment in the Attagene TRANS-FACTORIAL HepG2 Assay (AID 2283584; active = hit-call score of the fitted dose curve at least 0.9, where 1 is the maximum). The method in brief: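 HepG2 human liver cells, transiently transfected with multiple GAL4-UAS reporter units, were dosed and read at 24 h by XTT as cell number. Loss of signal was fitted relative to DMSO negative control baseline.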

Chain of Nuclear factor erythroid 2-related factor 2 (Homo sapiens) (Q16236 whole entry, looked up): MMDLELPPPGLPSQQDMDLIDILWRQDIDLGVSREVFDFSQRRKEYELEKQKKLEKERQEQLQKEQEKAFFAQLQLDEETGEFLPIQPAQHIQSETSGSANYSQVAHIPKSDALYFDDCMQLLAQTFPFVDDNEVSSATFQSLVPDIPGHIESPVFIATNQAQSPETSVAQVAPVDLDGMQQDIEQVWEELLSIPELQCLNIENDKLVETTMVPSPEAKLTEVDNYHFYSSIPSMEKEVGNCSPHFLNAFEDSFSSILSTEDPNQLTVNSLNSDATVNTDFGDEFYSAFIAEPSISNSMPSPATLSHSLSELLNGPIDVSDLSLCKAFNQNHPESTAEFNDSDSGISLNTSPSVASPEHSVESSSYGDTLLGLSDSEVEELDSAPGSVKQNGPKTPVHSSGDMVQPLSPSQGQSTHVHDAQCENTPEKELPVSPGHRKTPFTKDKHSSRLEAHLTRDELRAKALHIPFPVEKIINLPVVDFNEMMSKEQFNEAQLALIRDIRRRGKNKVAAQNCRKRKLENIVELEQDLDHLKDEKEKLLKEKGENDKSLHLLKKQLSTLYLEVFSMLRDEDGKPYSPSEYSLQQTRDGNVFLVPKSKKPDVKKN
Chain of Cellular tumor antigen p53 (Homo sapiens) (P04637 whole entry, looked up): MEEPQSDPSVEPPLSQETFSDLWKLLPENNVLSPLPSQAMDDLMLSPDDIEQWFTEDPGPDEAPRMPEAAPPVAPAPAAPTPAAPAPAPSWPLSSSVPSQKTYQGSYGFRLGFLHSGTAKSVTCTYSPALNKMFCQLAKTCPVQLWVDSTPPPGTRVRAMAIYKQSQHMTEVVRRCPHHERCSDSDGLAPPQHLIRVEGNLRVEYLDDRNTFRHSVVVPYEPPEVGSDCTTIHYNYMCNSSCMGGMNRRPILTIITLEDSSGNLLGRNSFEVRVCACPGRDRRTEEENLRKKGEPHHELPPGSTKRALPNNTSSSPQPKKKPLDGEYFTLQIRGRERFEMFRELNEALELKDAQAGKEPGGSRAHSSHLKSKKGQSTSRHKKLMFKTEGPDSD
Chain of Signal transducer and activator of transcription 3 (Homo sapiens) (P40763 whole entry, looked up): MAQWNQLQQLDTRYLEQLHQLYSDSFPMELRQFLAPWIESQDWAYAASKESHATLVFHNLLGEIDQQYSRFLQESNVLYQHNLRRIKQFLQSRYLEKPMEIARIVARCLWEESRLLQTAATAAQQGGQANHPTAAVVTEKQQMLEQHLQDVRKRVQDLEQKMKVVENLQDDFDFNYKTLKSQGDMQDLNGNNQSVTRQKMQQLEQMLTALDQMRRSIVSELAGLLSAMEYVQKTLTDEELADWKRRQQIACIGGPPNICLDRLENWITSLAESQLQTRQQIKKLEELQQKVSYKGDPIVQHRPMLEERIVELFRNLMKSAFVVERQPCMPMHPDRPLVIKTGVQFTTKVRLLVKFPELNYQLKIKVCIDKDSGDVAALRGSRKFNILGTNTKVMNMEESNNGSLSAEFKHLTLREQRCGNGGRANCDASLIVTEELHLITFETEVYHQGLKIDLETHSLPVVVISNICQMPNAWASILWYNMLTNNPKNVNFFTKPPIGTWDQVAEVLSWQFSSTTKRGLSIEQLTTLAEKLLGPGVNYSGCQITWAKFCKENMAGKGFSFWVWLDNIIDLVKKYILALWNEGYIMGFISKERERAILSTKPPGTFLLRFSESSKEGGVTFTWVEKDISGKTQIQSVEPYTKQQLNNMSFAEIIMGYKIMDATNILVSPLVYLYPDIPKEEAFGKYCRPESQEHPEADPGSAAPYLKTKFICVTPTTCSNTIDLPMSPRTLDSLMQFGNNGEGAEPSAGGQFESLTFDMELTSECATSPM

As for `O=c1[nH]c2ccc(S(=O)CCN3CCC(Cc4ccc(F)cc4)CC3)cc2o1` (configuration not stated), the outcome in [1], in experiment [3], in experiment [5], in experiment [6], in [7] and in experiment [8] was inactive. Also, the outcome was “inactive” in experiment [9]; “inactive” in the experiment with TIMP1, TIMP1 (gene 7076); “inactive” in experiment [10]; “inactive” in experiment [11]; “inactive” in experiment [12]; “inactive” in experiment [13]. In addition, the outcome in [14] and in experiment [15] was inactive. For the same compound, the concentration at half-maximal activity (AC50) is 67.2 µM (active) in [2] and 50 µM (active) in [4].
As to `CCOC(=O)c1ccc(C2CCC(NC[C@H](O)COc3ccc(O)c(NS(C)(=O)=O)c3)CC2)cc1` (some centres not stated), the compound was classed as inactive in [1], in experiment [2], in [3], in [4], in experiment [5] and in experiment [6]. For the same compound, the outcome was “inactive” in [7]; “inactive” in experiment [8]; “inactive” in experiment [9]; “inactive” with TIMP1, TIMP1 (gene 7076); “inactive” in experiment [10]; “inactive” in experiment [16]. The result in experiment [11], in experiment [12], in experiment [13] and in experiment [15] was inactive.
For `CC[C@H]1OC(=O)[C@H](C)[C@@H](O[C@H]2C[C@@](C)(OC)[C@@H](O)[C@H](C)O2)[C@H](C)[C@@H](O[C@@H]2O[C@H](C)C[C@H](N(C)C)[C@H]2O)[C@](C)(O)C[C@@H](C)C(=O)[C@H](C)[C@@H](O)[C@]1(C)O`, the compound was called inactive in experiment [1], in experiment [2], in experiment [17], in experiment [3], in experiment [4] and in experiment [5]. Moreover, the outcome in experiment [6] was “inactive”; in [7], “inactive”; in [8], “inactive”; in experiment [9], “inactive”; with TIMP1, TIMP1 (gene 7076), “inactive”; in experiment [10] it was “inactive”. Besides, the result in experiment [11], in experiment [13], in experiment [15] and in experiment [18] was inactive. Also, the concentration at half-maximal activity (AC50) in experiment [12] was 8.69 µM (active).
As to `CC(C)c1cccc(C(C)C)c1N1C(=O)c2ccc(O)cc2C1=O`, the compound was called inactive in [1], in [17], in experiment [3], in experiment [5], in [6] and in experiment [7]. Also, the outcome is “inactive” in [8]; “inactive” in experiment [9]; “inactive” with TIMP1, TIMP1 (gene 7076); “inactive” in [10]; “inactive” in [11]; “inactive” in [13]. Besides, the compound was called inactive in experiment [14], in experiment [15] and in experiment [18]. For the same compound, the results for the AC50 in [2], in experiment [4] and in experiment [12] were 91.4 µM (active), 50 µM (active) and 10.8 µM (active), respectively.
